The nature of experiment [1]: qHTS assay for small molecule agonists of the p53 signaling pathway (AID 651631; calls by dose curve; also: nearly all actives have a fitted effect of over 15% in size; also: potency is read from the fitted curve at half-maximal effect). In a few lines: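 We treat p53RE-bla HCT-116 cells with compounds for 16 h at 37 °C, add LiveBLAzer B/G FRET substrate for 2 h at room temperature, and measure fluorescence intensity.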
(In general: Quantitative high-throughput screening tests each substance at several concentrations.)

Experiment [2] in a line: qHTS assay for small molecules that induce genotoxicity in human embryonic kidney cells expressing luciferase-tagged ATAD5 (AID 651632). Also: nearly all actives have a fitted effect of over 15% in size. The method, boiled down:
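HEK293T cells carrying luciferase-tagged ATAD5 were given compound or DMSO vehicle and incubated 16 hr at 37C, 5% CO2. Luciferase activity was read after 30 min at room temperature with Amplite; a rise signals genotoxic stress.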

Experiment [3] is described as follows: qHTS assay for small molecule agonists of the p53 signaling pathway - cell viability (AID 651633; calls by dose curve; also: nearly all actives have a fitted effect of over 30% in size; also: potency is read from the fitted curve at half-maximal effect). The method, boiled down:
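Viability counter-read: CellTiter-Glo luminescence (30 min, room temperature) in the same p53RE-bla plates. These plates had been exposed to compounds for 16 h at 37 C.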

Experiment [4] is described as follows: qHTS assay for small molecules that induce genotoxicity in human embryonic kidney cells expressing luciferase-tagged ATAD5 - cell viability (AID 651634; calls by dose curve; also: nearly all actives have a fitted effect of over 25% in size). In a few lines:
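HEK293T cells carrying luciferase-tagged ATAD5, 2,000 cells/well, exposed to compound for 15.5 hr at 37C. Viability read as live-cell protease activity by CellTiter-Fluor fluorescence after 30 min at 37C.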

The nature of experiment [5]: qHTS assay for small molecule disruptors of the mitochondrial membrane potential - cell viability (AID 720634; calls by dose curve;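 also: human HepG2 liver cancer cells; series mostly up to about 83 µM; nearly all actives have a fitted effect of over 20% in size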). The method, boiled down:
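HepG2 cells, 2,000 per well, attached overnight, then treated 1 hr at 37 C, 5% CO2. Viability read as ATP by CellTiter-Glo luminescence after 30 min at room temperature. Read in the same wells as the m-MPI membrane-potential dye assay.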

Experiment [6] in a line: qHTS assay to test for compound auto fluorescence at 590 nm (red) in HepG2 cells (AID 720674). The method, boiled down: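 1 hr compound incubation on HepG2 cells, 37 C, 5% CO2; plate read ex 540 nm / em 590 nm; intensities reported as Rose Bengal sodium equivalents.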
Experiment [7] is described as follows: qHTS assay to test for compound auto fluorescence at 460 nm (blue) in HEK293 cells (AID 720678). Also: potency is read from the fitted curve at half-maximal effect. The method, boiled down:
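Blue-channel (Ex/Em 405/460 nm) intensity measured in HEK293 cultures after overnight compound exposure at 37C; signal expressed relative to triamterene. Cells plated 2,000 per well in 10% dialyzed FBS medium and allowed 4-5 hr to attach.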

Experiment [8] is described as follows: qHTS assay to test for compound auto fluorescence at 590 nm (red) in HEK293 cells (AID 720679). In a few lines: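 Red-channel autofluorescence (Ex/Em 540/590 nm; Rose Bengal sodium reference) was measured after overnight 37C, 5% CO2 exposure of attached HEK293 cells, 2,000 per well in medium with 10% dialyzed FBS.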
Experiment [9] in a line: qHTS assay to test for compound auto fluorescence at 535 nm (green) in HEK293 cells (AID 720680).
The nature of experiment [10]: qHTS assay to test for compound auto fluorescence at 460 nm (blue) in HEK293 cell free culture (AID 720681). Also: potency is read from the fitted curve at half-maximal effect. The method, boiled down: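 Blue fluorescence (Ex 405/Em 460 nm, triamterene-equivalent) was read immediately after pin transfer of compound or DMSO into medium (DMEM, 10% FBS) without cells.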
A short description of experiment [11]: qHTS assay to test for compound auto fluorescence at 535 nm (green) in HEK293 cell free culture (AID 720682). The method, boiled down:
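Green-channel intensity (Ex/Em 485/535 nm) was recorded from compound-treated wells containing only DMEM with 10% FBS. Fluorescein provided the equivalency standard.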

Experiment [12] is described as follows: qHTS assay to test for compound auto fluorescence at 590 nm (red) in HEK293 cell free culture (AID 720683). The method, boiled down: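 Red-channel autofluorescence of compounds in culture medium (DMEM, 10% FBS), no cells, measured at 540/590 nm. Rose Bengal sodium is the reference fluorophore for equivalence.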
Experiment [13] in a line: qHTS assay to test for compound auto fluorescence at 590 nm (red) in HepG2 cell free culture (AID 720684). The method, boiled down: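 Steps: dispense MEM/10% FBS medium, no cells; pin compound or DMSO vehicle; read red channel, Ex/Em 540/590 nm. Output given as Rose Bengal sodium equivalents.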
Experiment [14] can be described thus: qHTS assay to test for compound auto fluorescence at 460 nm (blue) in HepG2 cell free culture (AID 720685). Also: potency is read from the fitted curve at half-maximal effect. The method, boiled down: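 Compound (23 nL) or DMSO pinned into cell-free MEM with 10% FBS; blue fluorescence read at 405/460 nm excitation/emission, expressed as auto-fluorescence equivalency to triamterene.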
A short description of experiment [15]: qHTS assay to test for compound auto fluorescence at 535 nm (green) in HepG2 cell free culture (AID 720686).
Experiment [16] is described as follows: qHTS assay to test for compound auto fluorescence at 535 nm (green) in HepG2 cells (AID 720675).
The nature of experiment [17]: qHTS assay to test for compound auto fluorescence at 460 nm (blue) in HepG2 cells (AID 720687). Also: potency is read from the fitted curve at half-maximal effect. In a few lines: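 Blue-channel autofluorescence (Ex/Em 405/460 nm, triamterene-equivalent) was measured after 1 hr compound exposure at 37 C, 5% CO2. Cells were HepG2, plated overnight at 37 C in MEM plus 10% FBS.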
Experiment [18] addresses Glucocorticoid receptor (Homo sapiens) (UniProt P04150). Put plainly: qHTS assay to identify small molecule agonists of the glucocorticoid receptor (GR) signaling pathway (AID 720691; active = well fitted activation curve with a large enough effect in the signal ratio in the repeat runs, not every such curve was filed as active; the % refers to the signal ratio). In a few lines:
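GR-bla HeLa cells carrying a GRE-driven beta-lactamase reporter, exposed to compounds for 18 h at 37 C. Reporter activation read as fluorescence after 2 h with LiveBLAzer B/G FRET substrate at room temperature.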

The target is the same in experiment [19]. Put plainly: qHTS assay to identify small molecule antagonists of the glucocorticoid receptor (GR) signaling pathway (AID 720692; active = well fitted inhibition curve with a large enough effect in the signal ratio in the repeat runs, not every such curve was filed as active; the % refers to the signal ratio). In a few lines:
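GR-bla HeLa cells carrying a GRE-driven beta-lactamase reporter received compound after 4 h plating, then dexamethasone (5 nM final). After 18 h at 37C, the FRET substrate was loaded for 2 h at room temperature and fluorescence read.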

Experiment [20] in a line: qHTS assay for small molecule disruptors of the mitochondrial membrane potential (AID 720635). In a few lines: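 Mitochondrial membrane potential tracked with Mito-MPS dye, red aggregates (ex 540/em 590 nm) against green monomers (ex 490/em 535 nm). Compound treatment 1 hr at 37C, dye 30 min in HepG2.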

“And” between values parts separate entries of the source, which are not always exact repeats. Identical values can stand only once. Results filed as inconclusive are left out. Some structures have more than one record in an assay (separate samples or runs), and their calls can disagree. The source made the active and inactive calls. Unless noted, calls follow the shape of the dose curve; as a rule, active = well fitted curve in the direction sought with a large enough effect in the repeat runs; inconclusive = weak or mixed curves; inactive = no such curve, though single readings can be large; an effect the other way counts as inactive or inconclusive.
Tags tell the direction and shape of the fitted curve or compound fluorescence and quenching.

Sequence of Glucocorticoid receptor (Homo sapiens) (P04150 whole entry, looked up): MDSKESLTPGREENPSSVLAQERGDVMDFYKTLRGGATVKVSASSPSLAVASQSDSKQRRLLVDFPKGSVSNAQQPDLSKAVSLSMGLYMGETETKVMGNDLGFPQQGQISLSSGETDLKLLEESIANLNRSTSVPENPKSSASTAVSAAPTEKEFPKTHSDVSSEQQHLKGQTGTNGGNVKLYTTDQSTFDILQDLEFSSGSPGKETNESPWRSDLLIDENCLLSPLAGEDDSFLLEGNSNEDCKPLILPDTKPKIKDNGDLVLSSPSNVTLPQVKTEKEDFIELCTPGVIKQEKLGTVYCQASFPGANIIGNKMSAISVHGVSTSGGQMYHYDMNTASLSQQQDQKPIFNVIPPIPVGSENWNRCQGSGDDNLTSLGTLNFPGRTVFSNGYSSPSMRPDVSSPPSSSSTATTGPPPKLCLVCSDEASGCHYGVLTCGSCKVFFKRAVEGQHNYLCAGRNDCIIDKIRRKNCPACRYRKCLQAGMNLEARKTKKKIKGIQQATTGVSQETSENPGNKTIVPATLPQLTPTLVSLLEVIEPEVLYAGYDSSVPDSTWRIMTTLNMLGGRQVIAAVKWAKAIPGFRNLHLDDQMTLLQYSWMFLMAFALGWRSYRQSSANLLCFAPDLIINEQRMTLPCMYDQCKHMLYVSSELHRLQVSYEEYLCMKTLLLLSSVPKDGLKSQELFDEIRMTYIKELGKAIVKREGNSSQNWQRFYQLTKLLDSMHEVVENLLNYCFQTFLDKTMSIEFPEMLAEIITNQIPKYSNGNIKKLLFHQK

For `C=C(C)C(=O)OC(C)C`, the Potency result in experiment [1], in experiment [2], in experiment [3], in [4], in experiment [5] and in [7] was “inactive” throughout. Moreover, the Potency result in experiment [10] and in [14] was “inactive” throughout. Besides, the compound was classed as inactive in experiment [6], in [8], in experiment [9], in experiment [11], in experiment [12] and in experiment [13]. For the same compound, in experiment [15], the call was inactive.
Regarding `Oc1ccc(C(O)CNCCCCCCNCC(O)c2ccc(O)c(O)c2)cc1O` (centres undefined), the Potency entry in experiment [1], in [2], in experiment [3], in [4], in [5] and in experiment [7] was “inactive” in each case. The Potency result in [10], in experiment [14], in experiment [17], in experiment [18] and in experiment [19] was “inactive” each time. In addition, the call in experiment [6], in [16], in [8], in experiment [11], in experiment [13] and in experiment [15] was inactive.
`CC(=O)Nc1ccc(/C=N/NC(N)=S)cc1`: the Potency entry in experiment [1], in experiment [2], in experiment [3], in experiment [4], in experiment [5] and in experiment [7] was “inactive” in each case. In addition, the Potency entry in experiment [10] and in [17] was “inactive” throughout. In addition, the outcome in experiment [6], in experiment [16], in experiment [8], in experiment [9], in experiment [11] and in experiment [13] was inactive. Further, the call in experiment [15] was inactive.
Consider `CC(C)(C)C1CCCCC1O` (centres undefined), for which the Potency entry in experiment [1], in experiment [2], in [3], in experiment [4], in experiment [20] and in experiment [7] was “inactive” each time. The Potency result in experiment [10], in experiment [14], in experiment [17], in experiment [18] and in experiment [19] was “inactive” in each case. In addition, the result in [6], in experiment [16], in [8], in experiment [11], in [12] and in experiment [13] was inactive. Further, in experiment [15], the compound was classed as inactive.
With `CC(C)=CCCC(C)CC=O` (centres undefined), the Potency entry in experiment [1], in [2], in experiment [3], in experiment [4], in experiment [5] and in experiment [7] was “inactive” each time. The Potency entry in [14], in experiment [17], in experiment [18] and in experiment [19] was “inactive” each time. The call in experiment [6], in experiment [16], in experiment [8], in experiment [9], in [11] and in experiment [12] was inactive. Moreover, the compound was called inactive in experiment [13] and in experiment [15].
For the compound `Nc1nc(N)c2nc(CNc3ccc(C(=O)N[C@@H](CCC(=O)O)C(=O)O)cc3)cnc2n1`, the Potency entry is “inactive and 57.1 nM (active)” in [1]; “inactive and 45.3 nM (active)” in [3]; “inactive and 39.8 µM [fluorescent] (active)” in [7]; 39.8 µM (active) in experiment [10]; 35.5 µM [fluorescent] (active) in experiment [14]; 39.8 µM [fluorescent] (active) in experiment [17]. In addition, the Potency entry in experiment [2], in [4], in experiment [5] and in experiment [19] was “inactive” each time. In addition, the compound was classed as inactive in [6], in experiment [16], in experiment [8], in experiment [11], in experiment [12] and in experiment [13]. Moreover, in experiment [15], the call was inactive.
For the compound `CC[C@H](C)[C@@H](C(=O)O)n1sc2ccccc2c1=O`, the Potency entry in experiment [1], in experiment [2], in experiment [3], in [4], in [5] and in experiment [7] was “inactive” each time. For the same compound, the Potency entry in experiment [10], in experiment [14], in experiment [18] and in [19] was “inactive” in each case. Also, the compound was called inactive in [6], in [16], in [8], in experiment [11], in experiment [13] and in experiment [15].
Take `CC(C)c1ccccc1C(C)C`: the Potency result in experiment [1], in experiment [2], in experiment [3], in experiment [4], in experiment [5] and in [7] was “inactive” each time. In addition, the Potency entry in [10], in experiment [14], in experiment [17] and in experiment [18] was “inactive” each time. Besides, the result in experiment [6], in experiment [16], in experiment [8], in experiment [9], in experiment [11] and in experiment [12] was inactive. The call in [13] and in experiment [15] was inactive.

These data come from PubChem BioAssay (Tox21).
